The list is not random: actives were taken first. Their share in the collection is about 1.3%.
CRFR2-BP ag: agonists of human CRF-binding protein/CRF-R2 receptor complex; HEK293 CRF-R2/CRF-BP, calcium dye fluorescence (FLIPR); percent of saturating CRF peptide response; activation, % at 13.2 µM; 350,000 compounds, 0.46% hits; AID 588473;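 active = activation of at least 50%, plus an integration ratio under a set limit after plate pattern correction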
RTF Ca sens inh: cardiac RTF calcium desensitization | IANBD-labeled cardiac RTF, Ca2+ fluorescence | inhibition, % at 7.15 µM | P19429+P45379 | 340,000 compounds, 0.12% hits;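 active = inhibition above the mean inhibition of all tested compounds plus 3 SD, cut at about 17% in these data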;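 note: assay run at fixed EC70 calcium of 1.6 mM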
CRFBP-R2 block: blocks CRF-induced signaling of the CRF-BP/CRF-R2 complex; HEK293 CRF-R2/CRF-BP, CRF-induced calcium fluorescence; AID 588475; 350,000 compounds, 0.59% hits; inhibition, % at 11.8 µM;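 active = inhibition of the ligand-induced calcium signal above about 50% at the single tested concentration, limit read from the data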
cardiac RTF act: increases calcium sensitivity of human cardiac regulated thin filaments. P19429+P45379. IANBD-labeled TnC RTF fluorescence at EC20 calcium; 0% EC20 calcium, 100% full calcium. activation, % at 7.2 µM. 340,000 compounds, 0.24% hits;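 active = activation above the mean over all tested compounds plus 3 SD, cut at about 30% in these data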;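 note: rise in fluorescence read as greater calcium sensitivity of cardiac thin filaments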
A number is an active result.

How did COc1c(O)cc2oc(-c3ccc(O)cc3)cc(=O)c2c1O do in these assays?
CRFR2-BP ag: inactive; RTF Ca sens inh: inactive; CRFBP-R2 block: inactive; cardiac RTF act: inactive

What do the screens show for `O=C(Nc1ccc(SC(F)F)cc1)c1ccc2c(=O)n3c(nc2c1)CCC3`?
CRFR2-BP ag: 74; RTF Ca sens inh: inactive; CRFBP-R2 block: inactive; cardiac RTF act: inactive

Results for Cc1ccc(C)c(-n2c3nc(=O)[nH]c(=O)c-3cc3cc([N+](=O)[O-])ccc32)c1 ?
CRFR2-BP ag: 61; RTF Ca sens inh: inactive; CRFBP-R2 block: inactive; cardiac RTF act: inactive

Results for COc1ccccc1-c1nnc(Nc2nc3c(OC)cccc3s2)o1 ?
CRFR2-BP ag: inactive; RTF Ca sens inh: inactive; CRFBP-R2 block: 53; cardiac RTF act: inactive

How did COc1ccc(CCNC(=O)c2cc(-c3ccncc3)nc3ccc(S(=O)(=O)N4CCOCC4)cc23)cc1OC do in these assays?
CRFR2-BP ag: inactive; RTF Ca sens inh: inactive; CRFBP-R2 block: inactive; cardiac RTF act: inactive

Results for COCC(=O)OC1CCn2c1nc1c2C(=O)C(C)=C(NC(C)=O)C1=O (stereo not given) ?
CRFR2-BP ag: inactive; RTF Ca sens inh: inactive; CRFBP-R2 block: inactive; cardiac RTF act: inactive

Results for CC(Oc1ccc(Br)cc1)C(=O)N1CCc2ccccc21 (stereo not given) ?
CRFR2-BP ag: 222; RTF Ca sens inh: inactive; CRFBP-R2 block: inactive; cardiac RTF act: inactive

What do the screens show for `Cc1ccc(NC(=O)C2CCCN2C(=O)OCc2ccccc2)cc1F` (stereo not given)?
CRFR2-BP ag: inactive; RTF Ca sens inh: inactive; CRFBP-R2 block: inactive; cardiac RTF act: inactive

Results for CCCCN(C(=O)c1ccc2c(c1)S(=O)(=O)N=C1CCCCCN12)c1c(N)n(CCCC)c(=O)[nH]c1=O ?
CRFR2-BP ag: inactive; RTF Ca sens inh: inactive; CRFBP-R2 block: 96; cardiac RTF act: inactive

Results for CC[n+]1ccccc1/C=C1\Sc2ccc(C)cc2N1C ?
CRFR2-BP ag: inactive; RTF Ca sens inh: inactive; CRFBP-R2 block: inactive; cardiac RTF act: inactive

How did O=CN/N=C/c1c(O)ccc2ccccc12 do in these assays?
CRFR2-BP ag: 88; RTF Ca sens inh: inactive; CRFBP-R2 block: inactive; cardiac RTF act: inactive

What do the screens show for `COc1ccc(S(=O)(=O)N2CCOC2CNC(=O)C(=O)NCCc2ccc(S(N)(=O)=O)cc2)cc1` (stereo not given)?
CRFR2-BP ag: inactive; RTF Ca sens inh: inactive; CRFBP-R2 block: inactive; cardiac RTF act: inactive

Results for CCOC(=O)c1cc2c(c(-c3ccccc3)n1)[C@H](CCO)N(S(=O)(=O)C(C)(C)C)C2 ?
CRFR2-BP ag: inactive; RTF Ca sens inh: inactive; CRFBP-R2 block: inactive; cardiac RTF act: inactive

What do the screens show for `CCOC(=O)/C(C#N)=C\c1ccc2c(c1)OCO2`?
CRFR2-BP ag: inactive; RTF Ca sens inh: inactive; CRFBP-R2 block: 110; cardiac RTF act: inactive

What do the screens show for `CN(C)CCCN1C(=O)C(O)=C(C(=O)c2cc3ccccc3o2)C1c1ccccc1` (stereo not given)?
CRFR2-BP ag: inactive; RTF Ca sens inh: inactive; CRFBP-R2 block: inactive; cardiac RTF act: inactive

How did Nc1c(C(=O)C2CC2)sc2nc(-c3cccs3)cc(C(F)(F)F)c12 do in these assays?
CRFR2-BP ag: inactive; RTF Ca sens inh: inactive; CRFBP-R2 block: inactive; cardiac RTF act: 46

Results for Cc1csc(SCC(=O)NC2CCS(=O)(=O)C2)n1 (stereo not given) ?
CRFR2-BP ag: inactive; RTF Ca sens inh: inactive; CRFBP-R2 block: inactive; cardiac RTF act: inactive

What do the screens show for `Cc1onc(-c2ccccc2)c1CNC(=O)CN1C(=O)c2ccccc2C1=O`?
CRFR2-BP ag: inactive; RTF Ca sens inh: inactive; CRFBP-R2 block: 109; cardiac RTF act: inactive

Results for Cc1ccc2c(c1)N(C(=O)CCC(=O)N1CCN(c3ccccn3)CC1)CCO2 ?
CRFR2-BP ag: 55; RTF Ca sens inh: inactive; CRFBP-R2 block: inactive; cardiac RTF act: inactive

Results for CN1CCN(C2=CC3=CC(=C(C#N)C#N)CCC3CC2)CC1 (stereo not given) ?
CRFR2-BP ag: 241; RTF Ca sens inh: inactive; CRFBP-R2 block: inactive; cardiac RTF act: active

What do the screens show for `COc1ccc(NC(=O)Nc2nnc(Cc3ccc(OC)c(OC)c3)s2)cc1`?
CRFR2-BP ag: inactive; RTF Ca sens inh: inactive; CRFBP-R2 block: inactive; cardiac RTF act: inactive

What do the screens show for `C/C(=N/NC(=O)c1ccncc1)c1cc2ccc(O)cc2oc1=O`?
CRFR2-BP ag: 191; RTF Ca sens inh: inactive; CRFBP-R2 block: inactive; cardiac RTF act: active

How did CN1CCN(c2nc3c(c(=O)n(C)c(=O)n3C)n2Cc2ccccc2F)CC1 do in these assays?
CRFR2-BP ag: inactive; RTF Ca sens inh: inactive; CRFBP-R2 block: inactive; cardiac RTF act: 52.2

How did Cc1ccccc1-c1cccc([C@@H]2C[C@H]3C(CN2)CON3C)c1 (stereo not given in full) do in these assays?
CRFR2-BP ag: inactive; RTF Ca sens inh: inactive; CRFBP-R2 block: inactive; cardiac RTF act: inactive

What do the screens show for `CC(=O)Nc1nc2n(n1)C(c1ccccc1)C=C(c1ccccc1)N2` (stereo not given)?
CRFR2-BP ag: inactive; RTF Ca sens inh: inactive; CRFBP-R2 block: inactive; cardiac RTF act: inactive

How did COc1cc2c(cc1[N+](=O)[O-])-c1ccccc1C2 do in these assays?
CRFR2-BP ag: 87; RTF Ca sens inh: inactive; CRFBP-R2 block: inactive; cardiac RTF act: 125

Results for CC(CCC(=O)Nc1nncs1)C(=O)O (stereo not given) ?
CRFR2-BP ag: inactive; RTF Ca sens inh: inactive; CRFBP-R2 block: inactive; cardiac RTF act: inactive

Results for O=C(Nc1nnc(-c2ccccc2Cl)o1)c1nc2ccccc2s1 ?
CRFR2-BP ag: 140; RTF Ca sens inh: inactive; CRFBP-R2 block: inactive; cardiac RTF act: inactive

Results for CCOc1ccc(C(=O)c2cccs2)cc1 ?
CRFR2-BP ag: inactive; RTF Ca sens inh: inactive; CRFBP-R2 block: 51; cardiac RTF act: inactive

Results for Nc1c(Br)cc2c([nH]c(=O)c3ccccc32)c1Br ?
CRFR2-BP ag: inactive; RTF Ca sens inh: inactive; CRFBP-R2 block: inactive; cardiac RTF act: inactive

What do the screens show for `Cc1cc(C(=O)N2CCN(c3ccc([N+](=O)[O-])cc3)CC2)co1`?
CRFR2-BP ag: inactive; RTF Ca sens inh: inactive; CRFBP-R2 block: 59; cardiac RTF act: inactive

How did CN(C)c1ccc(/C=C2\Oc3ccc(C#Cc4cccc(N)c4)cc3C2=O)cc1 do in these assays?
CRFR2-BP ag: 80.4; RTF Ca sens inh: inactive; CRFBP-R2 block: inactive; cardiac RTF act: inactive

Results for Cc1cccc(C=CC(=O)c2ccccc2)c1 ?
CRFR2-BP ag: inactive; RTF Ca sens inh: inactive; CRFBP-R2 block: inactive; cardiac RTF act: inactive

How did Cc1ccc(-c2cc(C(=O)NCc3ccccn3)c3ccccc3n2)cc1C do in these assays?
CRFR2-BP ag: inactive; RTF Ca sens inh: inactive; CRFBP-R2 block: 111; cardiac RTF act: inactive

Results for Cc1cc(SCC(=O)NCC2CCCO2)nc2ccccc12 (stereo not given) ?
CRFR2-BP ag: inactive; RTF Ca sens inh: inactive; CRFBP-R2 block: inactive; cardiac RTF act: inactive

Results for CCN(C(=O)CO/N=C/c1ccc(OC)cc1OC)c1c(N)n(Cc2ccccc2)c(=O)[nH]c1=O ?
CRFR2-BP ag: inactive; RTF Ca sens inh: inactive; CRFBP-R2 block: inactive; cardiac RTF act: inactive
